Screening results from PubChem BioAssay.
A selection: hits, their analogues and other compounds. The true share with any hit is near 4.7%.
TROY signal inh – inhibitors of TROY-dependent NF-kB signaling; Q293 LMP1-TROYcd NF-kB luciferase reporter, 4 h; inhibition, % at 10 µM; hit rate 0.98% among 360,000; AID 1347056;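 active = compounds whose plate-normalised and pattern-corrected inhibition of the luciferase reporter signal at the single screening dose is 50% or more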
HSP90 inh – inhibitors of HSP90 luciferase refolding in rabbit reticulocyte lysate; luciferase refolding luminescence, 3 h; inhibition, % at 5.6 µM; hit rate 0.91% among 290,000;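 active = inhibition above the screen-wide mean plus 3 SD, computed separately per campaign, cut at about 16% in these data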;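 also: 0% = DMSO wells and 100% = 60 µM geldanamycin wells; inhibitors lower the luminescence because luciferase stays unfolded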
LMP1 NFkB inh – Epstein-Barr LMP1 NF-kappaB reporter inhibition | inhibition, % at 12.5 µM | hit rate 0.69% among 350,000 | LMP1-induced NF-kappaB luciferase reporter cells, luminescence | AID 504558; in the data active = inhibition above about 41%;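 also: 0% = neutral control wells and 100% = reference inhibitor control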
HSF1 activator – increases HSF-1 driven luciferase reporter signal; NIH3T3-HGL HSF-1 luciferase reporter, MG132, 8 h; 100% = twice DMSO control signal; activation, % at 9 µM; hit rate 1.7% among 300,000;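 active = mean replicate activation of at least 50% with a set share of replicates each reaching 50%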;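 also: 0% = median of the neutral control wells and 100% = twice that signal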
TWEAK Fn14 block – blocks TWEAK-Fn14 interaction in a reporter cell assay; TWEAK-stimulated Fn14 reporter cells, luciferase luminescence, 8 h; inhibition, % at 10 µM; hit rate 2% among 360,000; AID 1159606; in the data active = inhibition above about 50%
HSF1 inhib – HSF1 inhibition | AID 2098 | NIH3T3-HGL HSE-luciferase, MG132-induced, luminescence 8 h; stronger effect = lower value | hit rate 0.77% among 300,000 | activity change, negative = inhibition, % at 7.5 µM (by protocol);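 active = more than half of replicate wells show activity change below -50%, luminescence cut by over half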;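 also: luciferase reports HSF-1 transcriptional activity via heat shock element; 0% = median of DMSO wells and -100% = zero luminescence signal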
HSP90 confirm – confirmation of HSP90 inhibitors | rabbit reticulocyte lysate, luciferase refolding luminescence, 3 h | shares compounds with HSP90 inh | inhibition, % at 5.9 µM | hit rate 64% among 2,300 | AID 1846; in the data active = inhibition above about 18%;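 also: 0% = vehicle wells and 100% = reference inhibitor wells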
luciferase ctr – blocks native firefly luciferase in HSP90 counter-screen; shares compounds with HSP90 inh; purified native firefly luciferase, luminescence; inhibition, % at 5.9 µM; hit rate 48% among 2,300;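 active = inhibition above the mean inhibition of all tested sample wells plus 3 SD, cut at about 10% in these data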;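 also: 0% = DMSO with luciferase and 100% = wells lacking luciferase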
Target sequence (P08659 whole entry, looked up): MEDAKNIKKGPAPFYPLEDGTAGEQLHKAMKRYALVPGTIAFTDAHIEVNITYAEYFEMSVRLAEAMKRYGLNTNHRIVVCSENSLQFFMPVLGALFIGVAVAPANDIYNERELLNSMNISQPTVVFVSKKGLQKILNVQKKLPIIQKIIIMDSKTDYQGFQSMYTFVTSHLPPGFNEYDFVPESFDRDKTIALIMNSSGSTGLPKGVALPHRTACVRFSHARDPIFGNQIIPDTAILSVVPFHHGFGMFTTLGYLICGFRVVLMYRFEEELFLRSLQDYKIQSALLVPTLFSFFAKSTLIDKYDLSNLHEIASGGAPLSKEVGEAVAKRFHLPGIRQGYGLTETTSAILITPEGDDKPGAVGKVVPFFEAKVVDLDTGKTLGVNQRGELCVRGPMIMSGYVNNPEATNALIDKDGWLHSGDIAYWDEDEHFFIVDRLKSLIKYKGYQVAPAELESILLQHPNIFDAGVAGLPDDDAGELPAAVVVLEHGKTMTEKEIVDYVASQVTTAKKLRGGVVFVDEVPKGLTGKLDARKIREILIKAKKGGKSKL
An asterisk follows results filed as active; ? = inconclusive; / = not tested or not shown.

SMILES	TROY signal inh	HSP90 inh	LMP1 NFkB inh	HSF1 activator	TWEAK Fn14 block	HSF1 inhib	HSP90 confirm	luciferase ctr
O=C(CSc1nc2ccccc2c(=O)n1CCCN1CCOCC1)Nc1ccccc1OC(F)F	-9	/	-2	/	0	/	/	/
Cc1cc(C(=O)Nc2ccc(N3CCCCC3)cc2)no1	26	24*	29	24	73*	10	50*	36*
O=C(/C=C\Nc1cccc(F)c1)c1cccs1	-56	0	-50	22	10	6	/	/
Cc1cc(C)cc(NC(=O)Nc2cccnc2)c1	-9	0	-5	10	2	3	/	/
Cc1cccc(-n2ncc3c(N4CCOCC4)ncnc32)c1	68*	54*	66*	-50	85*	-40	77*	68*
C=CCN(CC=C)C(=S)Nc1ccc2nsnc2c1	-18	31*	-4	21	5	-4	-1	-13
CCNC(=O)C1(C)CCN(C(=O)c2ccccc2OC(F)(F)F)C1 (stereo not given)	16	/	/	/	1	/	/	/
Cc1cccc(CCN(C(=O)Cc2cccs2)C(C(=O)NC2CCCCC2)c2cccnc2)c1 (stereo not given)	-16	25*	1	16	11	4	2	-4
CCn1c(C)cc(/C=C2/SC(=S)N(CC(=O)O)C2=O)c1C	-16	0	16	-37	24	?	/	/
COc1ccc(CN2CCN(S(=O)(=O)c3ccc(NC(C)=O)cc3)CC2)cc1	16	24*	0	12	4	1	-1	-2
COc1ccc(N2CC(C(=O)NCCc3c[nH]c4ccccc34)CC2=O)cc1 (stereo not given)	-24	-4	-2	-23	7	-2	/	/
CCCn1c(C)cc(C(=O)COC(=O)c2nccnc2N)c1C	56*	25*	31	12	72*	1	40*	57*
CCCCN(C)C(=O)c1cc2cc3ccc(OC)cc3nc2s1	25	30*	-9	34	74*	6	39*	27*
Oc1cccc(/C=N/NC(=S)Nc2cccnc2)c1O	-51	2	3	14	3	7	/	/
O=C1Cc2ccccc2C(=O)N1	-10	/	/	/	-55	/	/	/
O=C1NC[C@@H](CCCCN2CCN(Cc3ccccc3)C(=O)C2=O)N(CC2CCCCC2)C1=O	-2	/	/	/	4	/	/	/
O=[N+]([O-])c1cc(Cl)ccc1Sc1cccc2cccnc12	-4	4	6	/	9	/	/	/
O=C(CNS(=O)(=O)c1ccccc1)OCC(=O)c1ccccc1Cl	-13	22*	-3	-4	2	3	-6	-13
O=C(c1ccc(Cl)cc1)c1cccc(O)c1	-5	/	-7	/	-11	/	/	/
CCNC(=O)C1(C)CCN(Cc2ccc(C#N)cc2)C1 (stereo not given)	3	/	/	/	-24	/	/	/
COC(=O)C1CCN(C(=O)c2ccc3nc(-c4cccc(OC)c4)oc3c2)CC1	-59	51*	-34	-7	-55	-12	63*	-10
O=C(Nc1nnc(-c2ccccc2)s1)c1ccc(Cl)c(S(=O)(=O)N2CCOCC2)c1	/	0	/	-31	/	-7	/	/
Cc1cccc(N=C2NN=C(c3ccc4c(c3)OCCO4)CS2)c1	57*	28*	-23	-55	54*	?	40*	34*
COc1ccc(-n2ncc3c(NC(C)C)ncnc32)cc1	27	17*	37	2	64*	4	43*	31*
Cc1c(NC(=S)NC(=O)c2cc3ccccc3o2)cccc1C(=O)O	-45	21*	-19	4	2	1	20*	-16
COCCNC(=O)CCSc1nc(-c2ccc(OC)cc2)cc(C(F)(F)F)n1	-1	0	6	-9	-16	2	/	/
CC(=O)c1ccc(NC(=O)Cn2cnc(S(=O)(=O)N3CCCC3)c2)cc1	-17	26*	0	-16	10	2	0	-4
